Test results from PubChem BioAssay (EPA / NIEHS).
Inconclusive results are not listed. Activity calls are given as the source filed them. Rule for the calls: active = hit-call score of the fitted dose curve at least 0.9, where 1 is the maximum; inconclusive = response in the unintended direction; inactive = score below 0.9.

Legend:
[1] = system: bovine Histamine 1 Receptor (H1), gene 281231; test: NVS_GPCR_bH1: NovaScreen (NVS) G Protein-Coupled Receptor Assay for bovine Histamine 1 Receptor (H1) (AID 2283246)
How it was run: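 Hits from a 25 uM duplicate primary screen were retested in concentration series (top 50 uM); binding measured as scintillation-counted displacement of radioligand from bovine cerebellar membranes after 1 h, normalised to DMSO.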

[2] = system: guinea pig Leukotriene B4 Receptor (LTB4), gene 100379538; test: NVS_GPCR_gLTB4: NovaScreen (NVS) G Protein-Coupled Receptor Assay for guinea pig Leukotriene B4 Receptor (LTB4) (AID 2283247)
How it was run: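 Membranes from guinea pig spleen incubated 2 h with radioligand and compound; bound counts measured by filtration and scintillation. Screened first at 25 uM in duplicate, then actives titrated to a 50 uM top concentration relative to DMSO.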

[3] = system: guinea pig Muscarinic, Peripheral (Mperiperal) Receptor, Non-selective Binding, gene 100379235; test: NVS_GPCR_gMPeripheral_NonSelective: NovaScreen (NVS) G Protein-Coupled Receptor Assay for guinea pig Muscarinic, Peripheral (Mperiperal) Receptor, Non-selective Binding (AID 2283250)
How it was run: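 Screened in duplicate at 25 uM, hits retested in concentration series to 50 uM max, using bladder membrane radioligand displacement from guinea pig. Filtration and scintillation counting 1 h post-dose, fitted relative to DMSO.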

[4] = target: guinea pig Opioid, Kappa 1 Receptor (OpiateK), OPRK1 (gene 100135587) (UniProt P41144); test: NVS_GPCR_gOpiateK: NovaScreen (NVS) G Protein-Coupled Receptor Assay for guinea pig Opioid, Kappa 1 Receptor (OpiateK) (AID 2283252);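 note: radioligand displacement from kappa opioid receptor in guinea pig cerebellar membranes; active means reduced radioligand binding relative to DMSO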
Sequence of guinea pig Opioid, Kappa 1 Receptor (OpiateK), OPRK1 (gene 100135587) (P41144 whole entry, looked up): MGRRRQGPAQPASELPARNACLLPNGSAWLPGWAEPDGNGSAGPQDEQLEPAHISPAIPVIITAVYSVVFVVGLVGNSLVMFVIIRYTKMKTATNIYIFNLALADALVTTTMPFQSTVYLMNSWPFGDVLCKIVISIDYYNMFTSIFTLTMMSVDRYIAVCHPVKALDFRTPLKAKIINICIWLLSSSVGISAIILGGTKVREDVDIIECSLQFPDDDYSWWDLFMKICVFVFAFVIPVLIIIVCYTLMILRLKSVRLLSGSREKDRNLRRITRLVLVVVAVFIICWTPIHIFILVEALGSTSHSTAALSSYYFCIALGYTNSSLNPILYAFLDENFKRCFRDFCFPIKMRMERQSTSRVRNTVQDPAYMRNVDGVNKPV
How it was run: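 Radioligand competition binding using guinea pig cerebellum membrane fraction; 2 h exposure; filter radiodetection. Single concentration 25 uM (duplicate), follow-up concentration-response for actives.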

[5] = target: human Serotonin, 5-Hydroxytryptamine Receptor 2A (5HT2A), HTR2A (gene 3356) (UniProt P28223); test: NVS_GPCR_h5HT2A: NovaScreen (NVS) G Protein-Coupled Receptor Assay for human Serotonin, 5-Hydroxytryptamine Receptor 2A (5HT2A) (AID 2283249)
Sequence of human Serotonin, 5-Hydroxytryptamine Receptor 2A (5HT2A), HTR2A (gene 3356) (P28223 whole entry, looked up): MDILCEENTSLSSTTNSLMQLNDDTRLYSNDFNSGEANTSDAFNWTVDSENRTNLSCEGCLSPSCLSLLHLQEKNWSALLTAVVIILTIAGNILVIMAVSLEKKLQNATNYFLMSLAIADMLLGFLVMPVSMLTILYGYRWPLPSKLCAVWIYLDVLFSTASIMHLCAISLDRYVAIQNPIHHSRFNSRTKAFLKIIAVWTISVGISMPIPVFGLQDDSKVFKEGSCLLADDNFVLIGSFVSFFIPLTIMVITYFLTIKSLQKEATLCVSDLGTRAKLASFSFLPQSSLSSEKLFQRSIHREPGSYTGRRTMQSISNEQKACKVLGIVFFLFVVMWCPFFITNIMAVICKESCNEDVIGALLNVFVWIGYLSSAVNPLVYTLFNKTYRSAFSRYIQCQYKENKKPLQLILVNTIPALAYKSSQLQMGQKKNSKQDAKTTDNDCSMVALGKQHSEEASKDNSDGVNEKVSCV
How it was run: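 Radioligand displacement on human cortex tissue extract, counted by filtration and scintillation 1.5 h post-dosing. Initial single-concentration screen at 25 uM in duplicate, concentration series in follow-up; DMSO as baseline.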

[6] = target: human Serotonin, 5-Hydroxytryptamine Receptor 5A (5HT5A), HTR5A (gene 3361) (UniProt P47898); test: NVS_GPCR_h5HT5A: NovaScreen (NVS) G Protein-Coupled Receptor Assay for human Serotonin, 5-Hydroxytryptamine Receptor 5A (5HT5A) (AID 2283251)
Sequence of human Serotonin, 5-Hydroxytryptamine Receptor 5A (5HT5A), HTR5A (gene 3361) (P47898 whole entry, looked up): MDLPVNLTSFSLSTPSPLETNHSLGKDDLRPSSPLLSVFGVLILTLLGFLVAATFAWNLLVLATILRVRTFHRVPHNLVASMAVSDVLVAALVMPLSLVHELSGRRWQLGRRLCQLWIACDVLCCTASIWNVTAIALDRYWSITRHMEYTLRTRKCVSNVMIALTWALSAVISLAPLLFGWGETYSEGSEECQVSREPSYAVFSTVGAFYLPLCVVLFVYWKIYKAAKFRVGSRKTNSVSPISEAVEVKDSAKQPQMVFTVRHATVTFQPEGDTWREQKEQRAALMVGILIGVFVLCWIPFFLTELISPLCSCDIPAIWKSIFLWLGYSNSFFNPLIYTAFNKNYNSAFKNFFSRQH
How it was run: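 Membranes from HEK293 cells, radioligand binding read by filtration and scintillation after 1 h. Single-concentration duplicate testing at 25 uM, then concentration-response for actives; positive-direction fitting relative to DMSO.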

[7] = target: human Serotonin, 5-Hydroxytryptamine Receptor 6 (5HT6), HTR6 (gene 3362) (UniProt P50406); test: NVS_GPCR_h5HT6: NovaScreen (NVS) G Protein-Coupled Receptor Assay for human Serotonin, 5-Hydroxytryptamine Receptor 6 (5HT6) (AID 2283253)
Sequence of human Serotonin, 5-Hydroxytryptamine Receptor 6 (5HT6), HTR6 (gene 3362) (P50406 whole entry, looked up): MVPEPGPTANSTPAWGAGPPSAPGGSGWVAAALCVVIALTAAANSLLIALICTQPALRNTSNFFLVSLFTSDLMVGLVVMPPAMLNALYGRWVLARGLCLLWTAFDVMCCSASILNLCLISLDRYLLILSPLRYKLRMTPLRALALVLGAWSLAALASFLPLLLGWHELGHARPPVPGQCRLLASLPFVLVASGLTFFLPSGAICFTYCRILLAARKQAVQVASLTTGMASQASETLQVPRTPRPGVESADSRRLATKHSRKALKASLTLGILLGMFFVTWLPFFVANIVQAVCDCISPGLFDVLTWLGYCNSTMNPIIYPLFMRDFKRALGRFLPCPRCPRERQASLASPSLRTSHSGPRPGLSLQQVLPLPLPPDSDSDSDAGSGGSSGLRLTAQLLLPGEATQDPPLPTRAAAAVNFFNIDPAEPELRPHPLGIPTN
How it was run: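 Filter scintillation counting of radioligand displacement from HEK293-expressed 5HT6, 1 hour post-dose, with loss of signal relative to DMSO. Single 25 uM duplicates first, with concentration series for confirmation.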

[8] = target: human Adenosine A1 Receptor (AdoRA1), ADORA1 (gene 134) (UniProt P30542); test: NVS_GPCR_hAdoRA1: NovaScreen (NVS) G Protein-Coupled Receptor Assay for human Adenosine A1 Receptor (AdoRA1) (AID 2283254)
Sequence of human Adenosine A1 Receptor (AdoRA1), ADORA1 (gene 134) (P30542 whole entry, looked up): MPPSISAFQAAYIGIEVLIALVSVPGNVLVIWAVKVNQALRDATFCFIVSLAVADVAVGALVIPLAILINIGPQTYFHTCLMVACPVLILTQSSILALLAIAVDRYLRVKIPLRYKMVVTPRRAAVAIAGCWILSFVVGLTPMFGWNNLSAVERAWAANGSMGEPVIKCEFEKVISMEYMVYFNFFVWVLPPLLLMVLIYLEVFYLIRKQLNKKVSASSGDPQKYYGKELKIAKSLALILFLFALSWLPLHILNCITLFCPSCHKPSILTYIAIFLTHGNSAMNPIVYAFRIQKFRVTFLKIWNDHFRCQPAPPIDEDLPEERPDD
How it was run: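 Each chemical is first tested twice at 25 uM, actives later in dilution series, against a radioligand bound to human cortex membranes; after 1 h, filter-retained counts are compared with DMSO controls, lower signal indicating displacement.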

[9] = target: guinea pig Leukotriene D4 Receptor (LTD4), CYSLTR1 (gene 100135514) (UniProt Q2NNR5); test: NVS_GPCR_gLTD4: NovaScreen (NVS) G Protein-Coupled Receptor Assay for guinea pig Leukotriene D4 Receptor (LTD4) (AID 2283248)
Sequence of guinea pig Leukotriene D4 Receptor (LTD4), CYSLTR1 (gene 100135514) (Q2NNR5 whole entry, looked up): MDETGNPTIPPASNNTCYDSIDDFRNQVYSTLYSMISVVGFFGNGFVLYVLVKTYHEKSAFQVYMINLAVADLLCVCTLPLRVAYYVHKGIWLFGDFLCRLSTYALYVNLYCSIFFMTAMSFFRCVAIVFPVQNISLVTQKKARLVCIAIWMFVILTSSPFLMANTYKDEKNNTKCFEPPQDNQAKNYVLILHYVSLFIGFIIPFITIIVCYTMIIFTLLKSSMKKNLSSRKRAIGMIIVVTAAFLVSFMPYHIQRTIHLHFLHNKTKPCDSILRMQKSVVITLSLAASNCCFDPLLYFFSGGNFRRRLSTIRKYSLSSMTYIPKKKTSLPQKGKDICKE
How it was run: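 Guinea pig lung membrane preparation; bound radioligand measured by filter scintillation after 1 h, loss of signal versus DMSO marking displacement. Compounds tested at 25 uM in duplicate, hits retested to max 50 uM.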

CCCN(C1CCN(C(=O)C2CCNCC2)CC1)[C@@H]1CCc2ccc(OC)cc2C1
AC50 [1]: 11.6 µM (active) | AC50 [2]: 9.93 µM (active) | AC50 [3]: 0.00229 µM (active) | AC50 [4]: 7.41 µM (active)

Cc1[nH]cnc1C[C@H]1CCc2c(C)c3ccccc3n2C1=O
AC50 [5]: 1.45 µM (active) | AC50 [3]: 10.5 µM (active) | AC50 [6]: 2.93 µM (active) | outcome [4]: inactive | AC50 [7]: 0.399 µM (active)

CCCCCCc1ccc(O)cc1O
outcome [6]: inactive

Cn1c(=O)cc(Oc2ccc(F)cc2F)c2cnc(NCC(C)(C)O)nc21
outcome [4]: inactive

CCOC(=O)COc1ccc2c(c1)CC(NCC(O)c1cccc(Cl)c1)CC2 (configuration not stated)
AC50 [5]: 12.1 µM (active) | AC50 [3]: 22.9 µM (active) | AC50 [6]: 18.8 µM (active)

CCN(C(=O)c1cc(C)cc(OC[C@H](C)Nc2ccncc2)c1)C(C)C
outcome [5]: inactive

Nc1ccc(Nc2ccccc2)cc1
outcome [3]: inactive | AC50 [6]: 11.3 µM (active) | AC50 [4]: 20.6 µM (active) | outcome [8]: inactive

CCn1nc(Cc2ccccc2)cc1C1CCN(C[C@H]2C[C@H](N(C)[C@@H](C(=O)O)C(C)C)C[C@@H]2c2cccc(F)c2)CC1
AC50 [6]: 13.8 µM (active) | AC50 [4]: 8.5 µM (active)

CCc1cc(SCc2sc(-c3ccc(C(F)(F)F)cc3)nc2CN2CCN(c3ccc(OC)cc3)CC2)ccc1OCC(=O)O
outcome [9]: inactive | outcome [5]: inactive | AC50 [6]: 2.36 µM (active) | AC50 [7]: 37.3 µM (active)

CN(C)c1ccc(N=NS(=O)(=O)O)cc1
AC50 [4]: 8.61 µM (active)

CCC(C)(C)C(=O)O[C@H]1C[C@@H](C)C=C2C=C[C@H](C)[C@H](CC[C@@H]3C[C@@H](O)CC(=O)O3)[C@H]21
outcome [6]: inactive
